Screening results deposited in PubChem by several laboratories.
Cl transport mod: modulates chloride dependent transport by human KCC2; KCC2 cells, thallium flux FluoZin-2 fluorescence; B-score of Tl+ flux slope (higher = more flux/activation; lower = inhibition) at 10 µM; 2.2% of 190,000 active; AID 1456;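 active = thallium flux slope and its plate-corrected score both differing from the plate sample mean at a set confidence after two filtering rounds, in either direction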;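 also: slope of fluorescence scaled to starting intensity during 10 to 20 s after thallium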
Measles CPE: protection of cells from measles virus | Measles virus-infected cells, CPE protection, absorbance | protection (pct of control), % at 4 µM | 1.5% of 140,000 active | AID 841; in the data active = protection mostly above about 24%, no sharp cut-off; inactive = mostly below about 26%
ROMK primary: modulators of human ROMK potassium channel. P48048. Tet-inducible ROMK, thallium flux fluorescence; actives lie on both sides. B-score at 10 µM. 2% of 130,000 active. AID 1918;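 active = signal ratio slope over the read window, or its plate-corrected B-score, at least 3 SD from the plate mean, either direction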;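 also: B-score of the F/F0 ratio slope over 7 to 12 s after thallium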
Target sequence (P48048 whole entry, looked up): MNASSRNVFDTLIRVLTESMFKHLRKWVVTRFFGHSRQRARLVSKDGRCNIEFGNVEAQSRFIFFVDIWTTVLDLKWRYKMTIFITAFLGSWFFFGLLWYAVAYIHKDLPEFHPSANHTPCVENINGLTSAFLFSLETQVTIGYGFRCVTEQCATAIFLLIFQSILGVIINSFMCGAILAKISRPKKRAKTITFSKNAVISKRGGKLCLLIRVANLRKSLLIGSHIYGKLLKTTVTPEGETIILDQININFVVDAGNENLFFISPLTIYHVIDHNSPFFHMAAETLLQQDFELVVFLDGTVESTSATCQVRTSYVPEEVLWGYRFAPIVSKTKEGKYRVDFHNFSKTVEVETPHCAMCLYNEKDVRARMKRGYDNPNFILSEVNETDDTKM
HSV replic up: HSV replication enhancement; HSV replication augmentation in cells, fold increase; maximum fold increase; 0.005% of 220,000 active; AID 1956; in the data active = maximum fold increase above about 1.5; inconclusive = no clear call, values can overlap the other calls; tested in PC3 cells
Arbovirus inh: blocks arbovirus infection; arbovirus infection cell-based antiviral screen; inhibition, % at 10 µM; 0.37% of 200,000 active; AID 1251; in the data active = inhibition above about 30%
KCC2 secondary: confirmation of human KCC2 transport modulators; shares compounds with Cl transport mod; HEK293-KCC2, thallium flux, FluoZin2 fluorescence; stronger effect = higher value; normalised thallium flux (F/F0 slope) at 10 µM; 15% of 3,700 active; AID 1713;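 active = thallium flux slope above the same plate's solvent-only control mean plus 3 SD; inconclusive = the two replicate wells disagree; inactive = no significant difference from solvent-only control wells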
KCC2 bumet counter: thallium flux despite bumetanide block in KCC2 cells, secondary assay 3. 49% of 3,700 active. normalized thallium flux at 10 µM. AID 1714. HEK293-KCC2 + bumetanide/ouabain, thallium flux FluoZin2; stronger effect = higher value. shares compounds with Cl transport mod;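 active = thallium entry rate above the same plate's blocked-transporter control wells by more than 3 SD; inconclusive = the two repeat wells disagree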;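 also: raw slope of fluorescence over initial fluorescence between 10 and 20 s after thallium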
KCC2 secondary2: confirmation of human KCC2 transport modulators | shares compounds with Cl transport mod | 23% of 3,700 active | normalized thallium flux at 10 µM | AID 1715 | HEK293-KCC2, thallium flux FluoZin2 fluorescence; actives lie on both sides; F/F0 rise rate, 10–20 s post-thallium;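 active = thallium flux slope more than 3 SD above or below the plate's solvent-only control mean, mostly below; inconclusive = the two repeat wells disagreed; inactive = no significant shift from solvent-only controls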;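 also: raw slope with 0.1% DMSO as baseline and bumetanide as block control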
HEK counter1: acts in parental HEK cells, KCC2 counter-screen; shares compounds with Cl transport mod; HEK293 parental cells, thallium flux FluoZin2, ouabain; baseline-ratio fluorescence slope, 10–20 s after thallium; thallium flux rate (normalised fluorescence) at 10 µM; 46% of 3,700 active; AID 1716;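 active = thallium flux rate significantly above the same plate's solvent-only control wells, beyond their mean plus 3 SD; inconclusive = the two replicate wells gave conflicting results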
KCC2 retest ouab: confirmation of human KCC2 modulators with ouabain; AID 1717; shares compounds with Cl transport mod; HEK293-KCC2, thallium flux FluoZin2 fluorescence; bidirectional: low = inhibitor, high = activator; raw Tl+ flux slope (below DMSO = inhibition, above = activation) at 10 µM; 48% of 3,700 active;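 active = thallium flux slope beyond 3 SD from same-plate DMSO control mean in most replicates, usually higher, sometimes lower; inconclusive = repeat tests gave conflicting results; inactive = no significant difference from controls in most replicates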;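 also: slope of initial-normalized fluorescence between seconds 10 and 20 after thallium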
HEK counter2: counter-screen for KCC2 modulators: effect in parental HEK293 cells; shares compounds with Cl transport mod; thallium flux FluoZin-2 fluorescence slope; thallium flux slope at 10 µM; 33% of 3,700 active; AID 1718;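 active = thallium flux slope above the same plate's solvent-control mean plus 3 SD in both duplicate wells; inconclusive = duplicate wells that disagreed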;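 also: run without ouabain in cells lacking the KCC2 cotransporter; slope of fluorescence scaled to its starting value between 10 and 20 s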
Active calls of the source: *; i = inactive; ? = inconclusive; . = no result given. In the library only some 4% were active in any assay of this set; here they are far more common.

SMILES	Cl transport mod	Measles CPE	ROMK primary	HSV replic up	Arbovirus inh	KCC2 secondary	KCC2 bumet counter	KCC2 secondary2	HEK counter1	KCC2 retest ouab	HEK counter2
Cc1ccc(NS(=O)(=O)c2cc3c4c(cccc4c2)C(=O)NC3=O)cc1C	-1.91	.	.	i	.	.	.	.	.	.	.
CCOc1cc(-n2cnnn2)c(OCC)cc1NC(=O)c1cc2ccc(N(CC)CC)cc2oc1=O	i	.	.	.	.	.	.	.	.	.	.
CCCCC(=O)Nc1nn(CCC)c2nc3ccccc3cc12	-3.83*	14.7	.	i	-2.6	0.00941	0.00673	0.0288	0.0073	0.0433	0.0102
CCOC(=O)c1ccc(C(=O)OCC)c(NC(=S)Nc2ccc([N+](=O)[O-])cc2OC)c1	10.1*	23.8	.	i	-8.4	0.0134*	0.0312*	0.0358	0.0241*	0.0329*	0.0138*
O=C(Nc1ccc(Cl)cc1)Nc1ccccc1C(=O)O	-0.88	.	1.17	i	7.4	.	.	.	.	.	.
Cc1cc(/C=C2\SC(=S)NC2=O)c(C)n1-c1ccccc1	24.4*	.	.	i	.	0.0106	0.0474*	0.0358	0.0288*	?	0.0132*
CCCCC(=O)N1C/C=C\C(c2ccc(OC)cc2)N(Cc2ccc(F)cc2)C(=O)C1 (centres undefined)	-2.77*	.	.	i	.	0.00878	0.00505	0.033	0.00757	0.019	0.0109
Cc1ccc(SCCNC(=O)c2ccc(C)c(S(=O)(=O)Nc3ccccc3C)c2)cc1	.	3.3	.	i	-25.3	0.00815	?	0.0267	0.00641	0.0146*	0.0102
CC(C)(C)c1ccc(C(=O)CC(=O)c2cc(Cl)ccc2O)cc1	4.36*	19.8	0.0181	i	-11.0	0.0055	0.0178*	0.0354	0.0227*	0.0253*	0.0167*
CN(C)c1[nH]c(=O)c(C#N)c2c1CCN2Cc1ccccc1	.	3.2	-0.335	i	3.7	.	.	.	.	.	.
CCOc1ccc(OCCCC(=O)Nc2nc3ccccc3[nH]2)cc1	-0.00461	.	-0.0823	i	2.8	.	.	.	.	.	.
Cc1nn(C)c(C)c1/C=C1/SC(=S)NC1=O	-4.01*	3.5	-0.548	.	-14.4	0.0102	0.00556	0.0264*	0.00788	0.0138*	0.0109
COCc1[nH]nc2c1C(c1ccsc1)C(C#N)=C(N)O2 (centres undefined)	-1.3	20.3	-1.37	i	-3.4	.	.	.	.	.	.
COc1ccc(C(=O)NC(=S)N2CCCCC2)cc1[N+](=O)[O-]	6.77*	35.5	.	i	1.7	0.0117	0.0212*	0.0354	0.012*	0.0261	?
FC(F)(F)c1nc2ccccc2nc1N/N=C\c1ccccc1	.	5.2	.	.	0.5	0.00732	0.00588*	0.0295	0.0086	0.02	0.0121
S=c1[nH]nc(-c2cccc(Cl)c2)n1Cc1ccccc1	3.96*	2.3	-0.834	i	-24.1	0.0148*	0.0436*	0.0368	?	0.0382*	?
COc1ccccc1NC(=O)c1oc2ccc(C)cc2c1C	-4.74*	2.0	.	i	6.5	0.00594	0.00528	0.0312	0.0081	0.0193	0.0119
S=c1[nH]nc(COc2cccc(Cl)c2)n1Cc1ccccc1	20.2*	.	-0.318	i	2.3	0.0103	0.0278*	0.0343	0.0148*	?	0.0118*
O=C(NNC(=S)Nc1ccc(Cl)cc1)c1ccccc1OC(F)F	5.25*	4.1	-2.09	i	-3.9	0.00706	0.0226*	0.0325	0.0201*	0.0288*	0.013*
CN(Cc1cn(Cc2ccccc2)nc1-c1ccc2c(c1)OCO2)Cc1nccn1C	0.255	.	0.0568	i	-0.6	.	.	.	.	.	.
COC(=O)c1sccc1NC(=S)OC	4.75*	.	.	i	.	?	0.0123*	0.0334	0.0161*	?	0.0131*
CCc1ccc(C2CC(=O)N(c3ccc(F)cc3)C3=C2C(=O)OC3)cc1 (centres undefined)	-1.01	.	-0.0156	i	10.7	.	.	.	.	.	.
O=C(Cc1csc(Nc2nc(=S)[nH]c3ccccc23)n1)NCCCN1CCN(c2ccccc2F)CC1	20.3*	.	-1.19	i	-6.6	0.0144*	0.051*	0.041*	0.0388*	0.0619*	0.016*
Cc1ccc(S(=O)(=O)Nc2ccc(-c3nc4ccc(C)cc4s3)cc2)cc1	0.467	16.4	.	i	1.8	.	.	.	.	.	.
C=C1c2cc3c(cc2NC(=S)N1Cc1ccccc1)OCO3	53.2*	.	.	i	.	0.0157*	0.0989*	0.0324	0.0353*	0.0473*	0.0159*
SMILES	Cl transport mod	Measles CPE	ROMK primary	HSV replic up	Arbovirus inh	KCC2 secondary	KCC2 bumet counter	KCC2 secondary2	HEK counter1	KCC2 retest ouab	HEK counter2
CCCc1cc(C(=O)Nc2cccc(Cl)c2)no1	-0.968	15.3	.	i	0.9	.	.	.	.	.	.
Cc1ccc(Nc2nc(=O)c3cc([N+](=O)[O-])ccc3s2)cc1	2.5	.	.	i	.	.	.	.	.	.	.
CCN(CC)S(=O)(=O)c1cccc(C(=O)N2CC(O)CC2C(=O)OC)c1 (centres undefined)	0.817	12.7	.	i	-5.5	.	.	.	.	.	.
CCC(=O)Oc1ccc(C(CC)C(CC)c2ccc(OC(=O)CC)cc2)cc1 (centres undefined)	10.7*	39.7	.	i	-16.9	0.00702	0.00491	0.029	0.00803	0.0196	0.0113
O=C(CSc1nc2nn(-c3ccccc3)c(=O)c-2c2n1CCCCC2)NCCCc1ccccc1	-1.54	.	-0.503	i	15.1	.	.	.	.	.	.
Cc1cccc(C(=O)NC(=S)Nc2ccc(S(=O)(=O)N(C)c3ccccc3)cc2)c1	2.49*	12.2	.	.	1.5	0.00829	0.0139*	0.0297	0.00775	0.026*	0.0117*
COc1ccc(NC(=O)NCCCN2CCCCC2C)cc1 (centres undefined)	.	26.0	-0.024	.	-0.2	0.00494	0.00499	0.029	0.00703	0.0186	0.0107
COc1ccccc1CNc1ccc(CNc2ncn[nH]2)cc1	0.63	.	-1.06	i	-6.6	.	.	.	.	.	.
Cc1cccc(-c2cc(C(=O)Nc3ccc4c(c3)OCCO4)c3ccccc3n2)c1	0.0113	7.7	.	.	0.9	.	.	.	.	.	.
Cc1cccc(N2CCN(Cc3cn(C)nc3-c3ccccc3F)CC2)n1	-0.536	.	0.0952	i	-12.2	.	.	.	.	.	.
O=[N+]([O-])c1cccc(-c2ccc(/C=N/NC(=S)Nc3ccccc3)o2)c1	0.497	17.4	1.19	?	-2.9	.	.	.	.	.	.
CN=c1scc(-c2ccccc2F)n1/N=C(\C)c1cccnc1	-3.91*	.	-0.142	i	-7.8	0.00702	0.00482	?	0.00773	?	0.0109
N=c1c2c(-c3ccccc3)c(-c3ccccc3)n(Cc3ccccc3)c2ncn1CCO	0.138	5.9	.	i	-31.0	.	.	.	.	.	.
CCCCNC(=O)CSc1nc2ccccc2c(=O)n1CCNC(C)=O	-0.45	3.5	.	i	-0.4	.	.	.	.	.	.
